# Bioassay records from PubChem BioAssay.
# Shown are actives, neighbours in structure and some others; about 7.3% of the full set was active somewhere.
# HCV inhibitor – qHTS Assay for Inhibitors of Hepatitis C Virus (HCV). Huh7.5.1 HCVcc-Cre infection, luciferase reporter, 44 h. Potency, µM (highest dose often 41.8 µM), for inactives: at the highest dose activity change, negative = inhibition, actives largely listed as inhibitors. 340,000 tested, 3.4% active. AID 651820, 2012; active = well fitted inhibition curve with a large enough effect; inconclusive = small, poorly fitted or top-dose-only effect, or another doubt; inactive = no such curve, though single readings can be large or run the other way; also: potency is read from the fitted curve at half-maximal effect
#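 Infectious HCVcc-Cre (~0.5 moi) was added to cells just after compound, with cells seeded 4 h earlier at 1,000 per well. Luciferase activity after 44 h culture reported infection; substrate was incubated 15 min at room temperature before reading.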
# Vaccinia Venus – qHTS for Stage-Specific Inhibitors of Vaccinia Orthopoxvirus: Venus Reporter Primary qHTS. Vaccinia virus Venus reporter expression, fluorescence. Potency, µM (doses to about 36.5 µM), for inactives: at the highest dose activity change, negative = inhibition, hits mostly inhibitors. 330,000 tested, 0.46% active; calls by dose curve; tested in A549 cells; also: potency is read from the fitted curve at half-maximal effect; nearly all actives have a fitted effect of over 30% in size
# HCMV inh – qHTS Assay for inhibitors of the human cytomegalovirus (HCMV); 410,000 tested, 4.5% active; activity change, negative = inhibition, % at 57.5 µM; HFF cells, HCMV-luciferase reporter, 72 h; active compounds read low; in the data active = activity change below about -60%; inconclusive = no clear call, values can overlap the other calls; inactive = above about -39%
#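 Steps: HFFs plated, 16 h 37C; compounds added; HCMV-luciferase added to MOI 1 PFU/cell; 72 h 37C; OneGlo reagent, 5 min room temperature; luminescence read, normalized to controls.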
# VACV mCherry inh – qHTS for Stage-Specific Inhibitors of Vaccinia Orthopoxvirus: mCherry Reporter Primary qHTS; Vaccinia virus mCherry reporter infection, fluorescence; Potency, µM (top dose mostly 36.5 µM), for the others: at the top dose activity change, negative = inhibition, actives largely listed as inhibitors; 310,000 tested, 0.63% active; AID 720579, 2013; calls by dose curve; tested in A549 cells; also: potency is read from the fitted curve at half-maximal effect; nearly all actives have a fitted effect of over 35% in size
# FMDV inh – High Throughput Screening for Foot and Mouth Disease Virus Antivirals; FMDV antiviral cell-based qHTS; Potency, µM (titrated, usually from 57.9 µM), inactives show at the top dose activity change, negative = inhibition, usual class: inhibitors; 410,000 tested, 1.2% active; calls by dose curve; tested in HEK293T cells; also: read-out not given here; potency is read from the fitted curve at half-maximal effect; nearly all actives have a fitted effect of over 45% in size
# Numbers without * were called inactive; i = inactive; ? = inconclusive; nt = not tested or not shown; ! = a repeat was not active; [ ] = dose if it differs, or a comment. % is scaled to controls: 0 for no effect and ±100 for the full control effect.
SMILES,HCV inhibitor,Vaccinia Venus,HCMV inh,VACV mCherry inh,FMDV inh
C=CCn1c(C(C)NC(=O)CCC)nc2ccccc21 (stereo unspecified),11µM*,8%,-62*,2%,nt
Cc1ccc(CNC(=O)CCS(=O)(=O)c2cc3c(cc2Cl)NC(=O)CO3)cc1,-7%,-3%[7.34 µM],-105*!,2%,-4%
COc1ccccc1N(C(=O)c1snc(C(N)=O)c1N)C(C(=O)NC1CCCC1)c1ccc2ncccc2c1 (stereo unspecified),0%,-14%,-88*,-3%,18%
COc1cc2c[n+](C)c3c4ccccc4ccc3c2cc1OC,1%,-11%,-82*,-14%,8%
COc1cc(OC)cc(-c2nc3nc(C)c(CCC(=O)Nc4ccc(F)cc4F)c(C)n3n2)c1,nt,0%,9,6%,7%
CN(c1ccccc1)S(=O)(=O)c1cccc(NC(=O)c2ccncc2)c1,10µM*,nt,?,nt,?
CC(C)c1nn2c(=O)cc(COC(=O)c3cccc(NC(=O)c4cccs4)c3)nc2s1,nt,-3%,-37,-12%,4%
COc1ccc(NC(=O)Cc2cccc(F)c2)cc1S(=O)(=O)Nc1ccccc1Cl,?,-9%,-34,-20%,32%
O=C(C1CCN(S(=O)(=O)Cc2ccccc2)CC1)N1CCN(c2cccc(C(F)(F)F)c2)CC1,nt,9%,5,1%,-24%
COc1ccc(CN2CCOc3ccc(C(O)c4cccnc4)cc3C2)c(OC)c1OC (stereo unspecified),nt,8%,nt,-2%,-7%
CC(Cc1ccccc1)NCc1ccccc1O (stereo unspecified),6%,-12%,-67*,-23%,-9%
Cc1ccc(/C=C2/C(=O)NC(=O)N(Cc3ccc(F)cc3)C2=O)o1,nt,nt,28,nt,nt
O=[N+]([O-])c1cc2c(cc1Br)-c1ccccc1C2,nt,-16%,-21,?,0%
Cc1ccc(-c2nnc(SCC(=O)NCCC(C)C)nc2-c2ccc(C)cc2)cc1,nt,-22%,?,-23%,-20%
O=C(NCc1ccccc1CN1CCCC1)c1ccc(Cl)c(S(=O)(=O)N2CCCC2)c1,13µM*,-23%,-22,-10%,4%
Cc1ccc(-c2nnc(C3CCN(S(=O)(=O)c4ccc(C)c(C)c4)CC3)o2)cc1,nt,-7%[7.34 µM],?,-6%[7.34 µM],-5%
FC(F)Sc1ccc(-n2c(-c3ccc(Cl)cc3)c[n+]3c2CCC3)cc1,5%,-3%,-25,-1%,-25%
CCN(CC)CCCN(C(=O)c1ccco1)c1nc(-c2ccc(Cl)cc2)cs1,11µM*,-21%,35,-22%,-2%
COc1ccc(Cl)cc1NC(=O)Nc1cnccn1,?,nt,-85*,nt,-16%
O=C(NCCN1Cc2ccccc2OC(c2ccccc2F)C1)c1ccco1 (stereo unspecified),nt,-5%,nt,-13%,-12%
CC(N)C(=O)NC1C2C(=C(O)CC(O)C2O)C(=O)OC1(C)C(Cl)Cl (stereo unspecified),?,1µM*,-76*,?,?
Cc1c(O)ccc(/C=N/Nc2ncccc2[N+](=O)[O-])c1O,?,-28%,-69*,?,-20%
COc1ccc(N(C(=O)c2snc(C(N)=O)c2N)C(C(=O)NC2CCCC2)c2ccco2)cc1 (stereo unspecified),-20%,-11%,-38,-3%,-5%
Cc1c(C(=O)Nc2ccncc2)sc2nc(-c3ccc(F)cc3)cn12,10µM*,?,?,-22%,-7%
Cc1cnc(C)c(-c2cccc3c2OC(CNC(=O)c2cc(C)on2)C3)n1 (stereo unspecified),nt,2%,nt,-16%,15%
SMILES,HCV inhibitor,Vaccinia Venus,HCMV inh,VACV mCherry inh,FMDV inh
c1ccc(CCCCN2CCN=C2Nc2ccccc2)cc1,-12%,-15%,-22,-4%,-5%
COc1ccnc(N2CCN(c3ccc(Cl)cc3)CC2)c1C#N,32µM*,-9%,-68*,-15%,?
COCc1ccc(CN2Cc3cc(Cl)ccc3OC(C)C2)o1 (stereo unspecified),nt,-3%,nt,-8%,-7%
COc1cc(CNn2nnnc2N)cc(Br)c1OCc1c(Cl)cccc1Cl,13µM*,nt,-70*,nt,?
CCn1c(=O)c2cc(C(=O)NCCCOC)sc2c2ccccc21,?,-19%,5,-20%,-2%
CCn1c(-c2ccc(C)cc2)nn(CC(=O)NCCc2ccccc2)c1=S,?,-25%,-103*,-14%,11%
COc1cccc(CNC(=O)c2ccc(NC(=O)N3CCCCc4ccccc43)cc2)c1,nt,-10%,0,-17%,-7%
CCCCN(C)CC(O)Cn1cc(/C=C/C(=O)c2ccc(OC)c(OC)c2)c2ccccc21 (stereo unspecified),nt,-20%,-108*,?,-4%
